Data on 26 compounds can be found in PubChem BioAssay (Tox21).

Test [1] is described as follows: A CellTox Green Cytotoxicity Assay to monitor cytotoxicity in HepG2 cells - 8 hour (AID 1224890). Further: nearly all actives have a fitted effect of over 45% in size. Further: potency means the concentration at half of the fitted maximal effect. A digest of the protocol:
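Nonlytic assay: viable cells exclude the dye, so fluorescence scales with cell death. HepG2 at 600 cells/well, compounds added after 5 h, signal read across 40 h.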

Test [2] in a line: qHTS assay to identify small molecule antagonists of the estrogen receptor alpha (ER-alpha) signaling pathway using the BG1 cell line in the presence of 0.1 nM 17-beta-estradiol - cell viability counter screen (AID 1259241). Further: nearly all actives have a fitted effect of over 40% in size. The method in brief: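 VM7Luc4E2, 4,000 cells/well, phenol red-free medium + 10% charcoal-stripped FBS; 24 hr plating; cpd + 0.1 nM E2 final, 22 hr 37C/5% CO2; CellTiter-Fluor 30 min, fluorescence.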

Test [3] can be described thus: qHTS assay to identify small molecule antagonists of the androgen receptor (AR) signaling pathway using the MDA cell line in the presence of 0.5 nM R1881 - cell viability counter screen (AID 1259242). Further: nearly all actives have a fitted effect of over 45% in size. A digest of the protocol:
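R1881 at 0.5 nM final stimulated MDA-kb2 cells during 16 hr compound treatment at 37C. Cytotoxicity read: CellTiter-Fluor fluorescence after 30 min.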

Test [4] addresses Androgen receptor (Homo sapiens) (UniProt P10275). Put plainly: qHTS assay to identify small molecule antagonists of the androgen receptor (AR) signaling pathway using the MDA cell line in the presence of 0.5 nM R1881 (AID 1259243). Further: nearly all actives have a fitted effect of over 50% in size. A digest of the protocol: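 We exposed MDA-kb2 cells to compounds under 0.5 nM R1881 stimulation for 16 hr at 37C and quantified MMTV-driven luciferase by luminescence.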

Test [5] in a line: qHTS assay to identify small molecule HDAC inhibitors (AID 1259364).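 Further: wild-type HCT-116 cells with endogenous class I/II HDAC activity; top concentration of the series differs between compounds; nearly all actives have a fitted effect of over 45% in size.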 The method in brief:
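Relative class I and II HDAC activity is taken from the luminogenic signal in HCT-116 cells, with compound exposure 2 hr and reagent development 30 min at room temperature.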

Test [6] in a line: qHTS assay to identify small molecule HDAC inhibitors - cell viability counter screen (AID 1259365). Further: series mostly up to about 92 µM; nearly all actives have a fitted effect of over 50% in size. A digest of the protocol: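 Luminescence from CellTiter-Glo, developed 30min at room temperature, reports viability of wild-type HCT-116 cells treated 2hr with compounds at 37 C and 5% CO2 after overnight plating.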
A short description of test [7]: qHTS assay to identify small molecule agonists of the sonic hedgehog signaling (Shh) pathway - cell viability counter screen (AID 1259366). Further: nearly all actives have a fitted effect of over 50% in size. Further: potency means the concentration at half of the fitted maximal effect. A digest of the protocol: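 Cytotoxicity counter screen run in the same wells as the Shh reporter assay. NIH/3T3 cells carrying a Gli1 response element–driven luciferase were treated with DMSO-dissolved compounds for 24hr, and live-cell protease activity was measured with CellTiter-Fluor.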

A short description of test [8]: qHTS assay to identify small molecule antagonists of the sonic hedgehog signaling (Shh) pathway - cell viability counter screen (AID 1259367). Further: nearly all actives have a fitted effect of over 55% in size. The method in brief:
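NIH/3T3-derived Gli1-Luc reporter cells, 2,000/well, plated 4 hr before compound addition, then stimulated with conditioned medium for 24 hr at 37C. Viability measured in the same wells by CellTiter-Fluor fluorescence, reagent added at 23 hr for 1 hr.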

Test [9] addresses Estrogen receptor (Homo sapiens) (UniProt P03372). The experiment in a line: qHTS assay to identify small molecule antagonists of the estrogen receptor alpha (ER-alpha) signaling pathway using the BG1 cell line in the presence of 0.1 nM 17-beta-estradiol (AID 1259244). Further: nearly all actives have a fitted effect of over 50% in size. The method in brief: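 VM7Luc4E2; 4xERE-luciferase; 0.1 nM E2 final; 22 h co-incubation, 37C; ONE-Glo luminescence after 30 min at room temperature.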

Test [10] in a line: qHTS assay to identify small molecule phospholipidosis (PLD) inducers (AID 1259344; active means well fitted curve in the direction sought with a large enough effect; an effect the other way counts as inactive or inconclusive). A digest of the protocol:
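HepG2 cells, 900/well, treated with compound plus LipidTOX Red for 24 h at 37 C; amiodarone positive and DMSO negative controls. Fixed with paraformaldehyde/Hoechst, then high-content imaging scored LipidTOX pit count and integrated intensity per well and per cell.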

A number with no mark means an inactive call. Records with an inconclusive call do not appear. Calls of active or inactive are those of the source. Unless noted, the call rests on the fitted dose curve; in most records, active means well fitted curve in the direction sought with a large enough effect in the repeat runs; inconclusive means weak or mixed curves; inactive means no such curve, though single readings can be large; an effect the other way counts as inactive or inconclusive.
On the % scale 0 is the no-effect control and ±100 the full control effect.

Estrogen receptor (Homo sapiens), sequence (P03372 whole entry, looked up): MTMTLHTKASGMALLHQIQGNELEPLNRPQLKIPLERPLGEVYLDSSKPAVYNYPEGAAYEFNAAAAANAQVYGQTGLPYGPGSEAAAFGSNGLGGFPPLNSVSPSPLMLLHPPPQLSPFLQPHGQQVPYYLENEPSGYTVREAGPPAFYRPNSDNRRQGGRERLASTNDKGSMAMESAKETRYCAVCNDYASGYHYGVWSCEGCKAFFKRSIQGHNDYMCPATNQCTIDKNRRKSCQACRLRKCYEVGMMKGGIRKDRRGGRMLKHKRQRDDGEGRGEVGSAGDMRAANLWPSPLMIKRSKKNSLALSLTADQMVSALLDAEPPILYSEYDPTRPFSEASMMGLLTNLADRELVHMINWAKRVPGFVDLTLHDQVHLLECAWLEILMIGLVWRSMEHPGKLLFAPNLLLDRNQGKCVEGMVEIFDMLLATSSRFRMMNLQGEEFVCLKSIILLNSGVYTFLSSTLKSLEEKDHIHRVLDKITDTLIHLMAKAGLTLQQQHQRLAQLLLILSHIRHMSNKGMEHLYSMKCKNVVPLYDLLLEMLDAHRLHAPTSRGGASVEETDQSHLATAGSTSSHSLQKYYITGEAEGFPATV
Androgen receptor (Homo sapiens), sequence (P10275 whole entry, looked up): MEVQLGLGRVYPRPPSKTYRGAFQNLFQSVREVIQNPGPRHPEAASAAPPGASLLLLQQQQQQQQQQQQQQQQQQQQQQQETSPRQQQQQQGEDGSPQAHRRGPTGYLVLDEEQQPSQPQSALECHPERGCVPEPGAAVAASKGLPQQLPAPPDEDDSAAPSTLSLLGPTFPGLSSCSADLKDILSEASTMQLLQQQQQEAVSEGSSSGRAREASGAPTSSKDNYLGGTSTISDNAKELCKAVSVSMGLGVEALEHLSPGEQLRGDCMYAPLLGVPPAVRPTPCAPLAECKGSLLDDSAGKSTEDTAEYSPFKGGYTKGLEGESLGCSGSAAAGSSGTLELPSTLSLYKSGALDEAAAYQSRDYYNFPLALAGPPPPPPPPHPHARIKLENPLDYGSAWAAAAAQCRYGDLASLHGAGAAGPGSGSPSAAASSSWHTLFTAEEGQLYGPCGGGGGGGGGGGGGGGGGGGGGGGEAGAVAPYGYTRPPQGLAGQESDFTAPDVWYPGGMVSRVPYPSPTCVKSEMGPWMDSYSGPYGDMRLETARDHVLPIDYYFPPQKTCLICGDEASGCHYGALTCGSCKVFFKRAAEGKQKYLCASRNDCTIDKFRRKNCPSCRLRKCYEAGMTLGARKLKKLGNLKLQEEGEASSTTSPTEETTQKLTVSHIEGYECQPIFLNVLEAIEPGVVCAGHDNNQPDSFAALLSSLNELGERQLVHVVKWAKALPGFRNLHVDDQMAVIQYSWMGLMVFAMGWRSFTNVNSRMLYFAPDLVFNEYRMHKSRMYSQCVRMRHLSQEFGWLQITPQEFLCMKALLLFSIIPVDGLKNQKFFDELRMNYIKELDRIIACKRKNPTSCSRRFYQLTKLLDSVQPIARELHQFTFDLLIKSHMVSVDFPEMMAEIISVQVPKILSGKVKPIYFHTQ

Take `COc1ccc(NC(C)=O)cc1`: the Potency entry in test [1], in [4], in test [5] and in test [7] was “inactive” in each case. Further, the result in test [2], in [3], in test [6] and in [8] was inactive.
With `O=c1[nH]c(=O)n([C@H]2O[C@H](CO)[C@@H](O)[C@@H]2O)cc1/C=C\Br`, the Potency result in test [1], in [4], in [5] and in test [7] was “inactive” in each case. Moreover, the result in test [2], in test [3], in [9], in [6] and in test [8] was inactive.
On to `NC1CCN(c2cccc(Cl)n2)CC1`, for which the Potency result in test [1], in test [4], in test [10], in test [5] and in test [7] was “inactive” in each case. Further, the result in test [2], in test [3], in test [6] and in [8] was inactive.
For the compound `C1CCCCCCCCCCC1`, the cytotoxicity increase in test [1] was -1.99% [at 15.8 µM]. Further, the activity change, negative = cytotoxicity in test [2] was -5.47% [at 19 µM]; in [6] it was -1.94% [at 19 µM]. Further, the viability change, negative = cytotoxic in test [3] is 10.4% [at 19 µM]; in [7], 0.953% [at 19 µM]; in test [8], -0.0913% [at 19 µM]. Moreover, the Potency entry in test [4] was “inactive”. In addition, the activity change, negative = inhibition in test [9] is -1.81% [at 19 µM]; in [5] it was 3.38% [at 19 µM].
As to `O=C(CCOCCOCCOCCOCCC(=O)Nc1c(I)cc(I)c(C(=O)O)c1I)Nc1c(I)cc(I)c(C(=O)O)c1I`, the Potency entry in test [1], in test [4], in test [5] and in test [7] was “inactive” throughout. For the same compound, the result in test [2], in test [3], in [9], in [6] and in test [8] was inactive.
Consider `C=CCn1c(=O)n([C@@H]2O[C@H](CO)[C@@H](O)[C@H]2O)c2nc(N)[nH]c(=O)c21`, for which the Potency entry in test [1], in [4], in [10] and in test [5] was “inactive” each time. Further, the result in test [2], in [3], in test [9], in [6] and in test [8] was inactive.
On to `CCCCNc1ccccc1`, for which the Potency entry in test [1], in test [4], in [5] and in test [7] was “inactive” in each case. Also, the outcome in test [2], in test [3], in test [9], in test [6] and in test [8] was inactive.
For the compound `CCCCCN(CCCCC)C(=O)C(CCC(=O)O)NC(=O)c1ccc(Cl)c(Cl)c1` (stereo not given), the Potency result in [1], in [4], in test [10], in [5] and in test [7] was “inactive” each time. Further, the result in test [2], in [3], in [9], in test [6] and in test [8] was inactive.
With `O=C1CC2(CCCC2)CC(=O)N1`, the Potency result in test [1], in test [4], in [5] and in test [7] was “inactive” each time. Also, the outcome in [2], in test [3], in test [9], in [6] and in test [8] was inactive.
`C#CC(O)C(CC)CCCC` (stereo not given): the Potency entry in test [1], in test [4], in test [5] and in test [7] was “inactive” in each case. Also, the outcome in test [2], in test [3] and in test [6] was inactive.
Take `CN1[C@@H]2CC[C@H]1CC(NC(=O)n1c(=O)[nH]c3ccccc31)C2` (stereo not given in full): the Potency entry in test [1], in test [4], in test [10], in test [5] and in [7] was “inactive” in each case. For the same compound, the outcome in test [2], in test [3], in [9], in test [6] and in test [8] was inactive.
For the compound `CCCCc1ccc2cccc(S(=O)(=O)O)c2c1`, the Potency result in test [1], in test [4], in test [5] and in test [7] was “inactive” in each case. Moreover, the outcome in [2], in test [3], in test [9], in test [6] and in test [8] was inactive.
Consider `NS(=O)(=O)c1cc2c(cc1Cl)NC(CSCc1ccccc1)=NS2(=O)=O`, for which the Potency entry in [1], in [10], in test [5] and in [7] was “inactive” each time. Besides, the outcome in [2], in test [3], in test [9], in test [6] and in test [8] was inactive.
On to `NCCNC(=O)c1ccc(Cl)cn1`, for which the Potency result in test [1], in [10] and in test [5] was “inactive” each time. The result in test [2], in [3], in [9], in [6] and in [8] was inactive.
Regarding `CCN1CCCC(OC(=O)C(c2ccccc2)c2ccccc2)C1` (stereo not given), the Potency entry in test [1], in test [10], in test [5] and in test [7] was “inactive” throughout. For the same compound, the outcome in test [2], in [3], in test [9], in [6] and in [8] was inactive.
In the case of `C[C@H](O)C(=O)Nc1c(I)c(C(=O)NC(CO)CO)c(I)c(C(=O)NC(CO)CO)c1I`, the Potency result in [1], in [10] and in test [5] was “inactive” in each case. For the same compound, the result in test [2], in [3], in [9], in [6] and in test [8] was inactive.
As to `CC(=O)N[C@@H](CCC(N)=O)C(=O)O`, the Potency entry in test [1], in [10], in [5] and in test [7] was “inactive” in each case. The result in test [2], in test [3], in [9] and in test [6] was inactive.
`Nc1nc(F)nc2c1ncn2[C@@H]1O[C@H](CO)[C@@H](O)[C@@H]1O`: the Potency entry in test [1], in test [10], in [5] and in [7] was “inactive” throughout. For the same compound, the result in test [2], in test [3], in [9], in [6] and in test [8] was inactive.
Regarding `CC1CCN(CCCC(=O)c2ccc(F)cc2)CC1`, the Potency result in [1], in [10] and in test [5] was “inactive” throughout. Further, the outcome in [2], in test [3], in test [9], in test [6] and in [8] was inactive.
As for `CCCCOCC(C)OCC(C)O` (stereo not given), the Potency entry in test [1], in test [5] and in test [7] was “inactive” each time. The outcome in test [2], in test [3], in test [9] and in test [6] was inactive.
As for `Nc1ccn(C2CO[C@H](CO)O2)c(=O)n1` (stereo not given in full), in test [1], the Potency was 19 µM (active). Also, the result in test [2], in [3], in test [9], in [6] and in [8] was inactive. For the same compound, in test [10], the PLD induction was 4.48% [at 7.66 µM]. The Potency result in test [5] was “inactive”.
Take `CC(C)[N+](C)(C)CC(O)COc1cccc2ccccc12` (stereo not given): the Potency entry in test [1], in test [10], in [5] and in [7] was “inactive” each time. Besides, the outcome in test [2], in test [3], in test [9], in test [6] and in test [8] was inactive.
Take `COC(=O)C1=C(C)NC(C)=C(C(=O)OCC(C)=O)C1c1ccccc1[N+](=O)[O-]` (stereo not given): the Potency entry in test [1], in test [10] and in [5] was “inactive” in each case. Moreover, the outcome in test [2], in [3], in [9] and in [6] was inactive. For the same compound, the Potency in test [7] is 26.6 µM (active).
Turning to `Oc1cc(O)c2c(c1)O[C@H](c1ccc(O)c(O)c1)[C@H](O)C2`, the Potency entry in test [1], in test [10], in test [5] and in test [7] was “inactive” each time. The outcome in [2], in test [3], in test [9], in test [6] and in test [8] was inactive.
On to `C=C(C)[C@H]1CC=C(C)CC1`, for which the Potency result in test [1] and in test [5] was “inactive” throughout. The outcome in test [2], in test [3], in [9] and in test [6] was inactive.
As to `CCC(=O)Nc1cccc(N)c1`, the Potency entry in test [1], in test [5] and in test [7] was “inactive” each time. For the same compound, the result in [2], in test [3], in test [9] and in test [6] was inactive.
